This is an account of results in PubChem BioAssay (NCATS).

Each structure is given as a SMILES string. Records with an inconclusive call do not appear. Entries that show only a call come without a potency. Active and inactive are the calls of the source. The call rests on the fitted dose curve; in most records, active means well fitted curve in the direction sought with a large enough effect; inconclusive means small, poorly fitted or top-dose-only effect, or another doubt; inactive means no such curve, though single readings can be large; an effect the other way counts as inactive or inconclusive.

Chain of Calcium and integrin-binding protein 1 (Homo sapiens) (Q99828 whole entry, looked up): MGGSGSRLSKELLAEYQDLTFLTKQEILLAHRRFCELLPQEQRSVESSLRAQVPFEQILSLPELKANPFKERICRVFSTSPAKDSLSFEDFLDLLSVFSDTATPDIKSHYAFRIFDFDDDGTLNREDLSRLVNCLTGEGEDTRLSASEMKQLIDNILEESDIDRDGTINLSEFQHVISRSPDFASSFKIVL

Test system in one assay: not listed separately
Kind of assay: Primary qHTS for inhibitors of La Crosse Virus (LACV) - induced cell death in SH-SY5Y cells (AID 1508616).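 Further: top concentration of the series differs between compounds; higher means more rescue of cells from virus-induced death.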 The following applies: SH-SY5Y LACV cytopathicity rescue, ATP luminescence, 6 d; series mostly up to 9.63 µM. A digest of the protocol:
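Readout was luminescence from ATPLite 1step added after a 6-day LACV infection (0.01 MOI) of SH-SY5Y cells that had received pin-transferred compound 24 hr after seeding.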
A general note: Quantitative high-throughput screening tests each substance at several concentrations.
On to `Nc1ccc(O)c(C(=O)O)c1`, for which the Potency entry was “inactive”.

For `O=C(OCc1ccccc1)c1ccccc1`, the Potency result is “inactive”.

In the case of `CC(C)Cc1ccc([C@H](C)C(=O)O)cc1`, the Potency result was “inactive”.

`C#C[C@]1(O)CC[C@H]2[C@@H]3CCC4=Cc5oncc5CC4(C)[C@H]3CCC21C` (stereo partly specified): the Potency entry is “inactive”.

Consider `Nc1cc(-c2ccncc2)c[nH]c1=O`, for which the Potency entry is “inactive”.

A further assay addresses Calcium and integrin-binding protein 1 (Homo sapiens) (UniProt Q99828). Kind of assay: Validation qHTS for Identification of Calcium Integrin Binding protein 1 (CIB1) Competitor (AID 1508618). The conditions noted are these: CIB1-GST / FITC-alphaIIb peptide fluorescence polarization; series mostly up to 114 µM. A digest of the protocol:
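In this qHTS validation, the LOPAC set (up to 114 uM) was tested for blocking CIB1 binding to a fluorescein-tagged alphaIIb peptide, with FP detection at 480/540 nm.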
Regarding `CCNC(=O)[C@H]1O[C@@H](n2cnc3c(N)nc(NCCc4ccc(CCC(=O)O)cc4)nc32)[C@H](O)C1O` (stereo partly specified), the outcome was inactive.

Turning to `COc1ccc(/C=C/c2nc(NCCCN(C)C)c3ccccc3n2)cc1`, the result was inactive.

For `Nc1nc2ccc(Cl)cc2n2c(-c3ccccc3)nnc12`, the outcome was inactive.

Turning to `Cn1c(=O)c(-c2c(Cl)cccc2Cl)cc2cnc(Nc3ccc(N4CCOCC4)cc3)nc21`, the outcome was inactive.

As to `NS(=O)(=O)c1ccc(-n2nc(C(F)(F)F)cc2-c2ccc(Cl)cc2)cc1`, the result was inactive.

In the case of `O=C(CCc1ccncc1)NNC(=O)N1Cc2ccccc2Oc2ccc(Cl)cc21`, the outcome was inactive.

As to `Nc1ccn([C@H]2O[C@H](CO)[C@@H](O)C2(F)F)c(=O)n1`, the result was inactive.

For `COc1ccc(/C=C2\COc3ccc(C)cc3C2=O)cc1O`, the outcome was inactive.

Consider `CC(C)(NS(=O)(=O)c1ccc(Oc2ccc(F)cc2)cc1)C(=O)NO`, for which the result was inactive.

With `CCCCCCCCCCCCCCCCCCN(CCCCCCCCCCCCCCCCCC)CCCN(CCO)CCO`, the result was inactive.

In the case of `O=C(CCSCc1ccco1)NNC(=O)N1Cc2ccccc2Oc2ccc(Cl)cc21`, the outcome was inactive.

As for `CN[C@H](CC(C)C)C(=O)N[C@H]1C(=O)N[C@@H](CC(N)=O)C(=O)N[C@H]2C(=O)N[C@H]3C(=O)N[C@H](C(=O)N[C@H](C(=O)O)c4cc(O)cc(O)c4-c4cc3ccc4O)[C@H](O)c3ccc(c(Cl)c3)Oc3cc2cc(c3O[C@@H]2O[C@H](CO)[C@@H](O)[C@H](O)[C@H]2O[C@H]2C[C@](C)(N)[C@H](O)[C@H](C)O2)Oc2ccc(cc2Cl)[C@H]1O`, the outcome was inactive.

For the molecule `O=C1NC(O)=NC1(c1ccccc1)c1ccccc1`, the result was inactive.

Take `CO[C@H]1O[C@@H]2O[C@]3(C)CC[C@@H]4[C@@H](C)CC[C@H]([C@H]1C)[C@]24OO3`: the result was inactive.

Take `O=C(NOCC1CC1)c1cc(Br)c(F)c(F)c1Nc1ccc(I)cc1Cl`: the result was inactive.

Regarding `COCCOc1cc2nc[nH]c(=O)c2cc1OCCOC`, the outcome was inactive.

For the molecule `Nc1nc2c(ncn2[C@@H]2O[C@H](CO)[C@@H](O)[C@@H]2O)c(=O)[nH]1`, the outcome was inactive.

`COc1ccccc1CN[C@@H]1CCCN[C@@H]1c1ccccc1`: the outcome was inactive.

`Brc1cc2c(cc1[C@H]1Nc3ccccc3[C@H]3C=CC[C@H]31)OCO2`: the result was inactive.

For `COc1ccc(-c2cc(=O)c3c(O)c(OC)c(OC)cc3o2)cc1O`, the result was inactive.

In the case of `COc1ccc(C(=O)/C(Cc2cc(OC)c(OC)c(OC)c2)=C(\C(=O)O)c2ccc3c(c2)OCO3)cc1`, the result was inactive.

For `CCCC(CCC)C(=O)OC1CC2CCC(C1)[N+]2(C)C` (stereo unspecified), the result was inactive.

Consider `Cc1cn([C@H]2CC(N=[N+]=[N-])[C@@H](CO)O2)c(=O)[nH]c1=O` (stereo partly specified), for which the result was inactive.

`Nc1nc(OCC2CCCCC2)c2[nH]cnc2n1`: the result was inactive.

Consider `CC[C@H]1OC(=O)[C@H](C)[C@@H](O[C@H]2C[C@@](C)(OC)[C@@H](O)[C@H](C)O2)[C@H](C)[C@@H](O[C@@H]2O[C@H](C)C[C@H](NC)[C@H]2O)[C@](C)(O)C[C@@H](C)CN(C)[C@H](C)[C@@H](O)[C@]1(C)O`, for which the result was inactive.

As to `COCCOc1cc2ncnc(Cl)c2cc1OCCOC`, the outcome was inactive.

As for `COc1cc(OC)cc(-c2cc3cnc(N)nc3nc2NC(=O)NC(C)(C)C)c1`, the result was inactive.

Turning to `S=c1[nH]c(-c2ccccc2)cn1-c1ccccc1`, the outcome was inactive.

As to `CC[C@H]1OC(=O)[C@H](C)C(O[C@H]2C[C@@](C)(OC)[C@@H](O)[C@H](C)O2)[C@H](C)[C@@H](OC2O[C@H](C)C[C@H](N(C)C)[C@H]2O)[C@](C)(O)C[C@@H](C)CN(C)[C@H](C)[C@@H](O)[C@]1(C)O` (stereo partly specified), the result was inactive.

Consider `CC(C)c1cccc(C(C)C)c1N1C(=O)c2ccc(O)cc2C1=O`, for which the outcome was inactive.

For `O=c1cc(-c2ccccc2)oc2c(O)c(O)ccc12`, the outcome was inactive.

Test system in a further assay: not listed separately
Kind of assay: Primary qHTS for small molecule stabilizers of the endoplasmic reticulum resident proteome: Secreted ER Calcium Modulated Protein (SERCaMP) assay (AID 1508630). The following applies: SH-SY5Y GLuc-SERCaMP (Gaussia luciferase released on ER calcium loss) secretion, thapsigargin, luminescence; series mostly up to 38.4 µM. The gist of the method:
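GLuc-SERCaMP-expressing SH-SY5Y cells, pretreated 16 h with compound, are challenged with thapsigargin to empty ER calcium stores; after 4 h, coelenterazine is added directly to the medium and luminescence is imaged.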
As to `Nc1ccc(O)c(C(=O)O)c1`, the Potency entry was “inactive”.

Regarding `O=C(OCc1ccccc1)c1ccccc1`, the Potency entry is “inactive”.

For `CC(C)Cc1ccc([C@H](C)C(=O)O)cc1`, the Potency entry was “inactive”.

Take `C#C[C@]1(O)CC[C@H]2[C@@H]3CCC4=Cc5oncc5CC4(C)[C@H]3CCC21C` (stereo partly specified): the Potency entry is “inactive”.

As to `Nc1cc(-c2ccncc2)c[nH]c1=O`, the Potency result is “inactive”.
